Screening data as filed in PubChem BioAssay.
Pf growth 96h: inhibits malaria parasite growth, 96 h; P. falciparum luciferase reporter growth, 96 h; Potency, µM (top dose mostly 28.7 µM), without a hit: top-dose activity change, negative = inhibition, usual class: inhibitors; hit rate 6.9% among 320,000; AID 504834; also: potency is read from the fitted curve at half-maximal effect
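Delayed-death screen, second-generation endpoint: infected erythrocytes, 2% hematocrit, 0.05% parasitemia final; 96 hours at 37 C, 5% CO2; luciferase detection reagent; luminescence decrease equals reduced growth.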
HCMV inh: human cytomegalovirus inhibition; HFF cells, HCMV-luciferase reporter, 72 h; stronger effect = lower value; activity change, negative = inhibition, % at 57.5 µM; hit rate 4.5% among 410,000; in the data active = activity change below about -60%; inconclusive = no clear call, values can overlap the other calls; inactive = above about -39%
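Inhibition of viral replication was scored as loss of reporter luminescence in HFFs infected with HCMV-luciferase (MOI 1 PFU/cell) for 72 h; compounds tested at 2 doses, normalized to buffer and Salinomycin controls.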
Sm TGR block: S. mansoni TGR enzyme inhibition | hit rate 3% among 360,000 | Potency, µM (highest dose often 114 µM), without a hit: at the top dose activity change, negative = inhibition, hits mostly inhibitors | AID 485364 | purified TGR, DTNB reduction, TNB absorbance 405 nm; also: potency is read from the fitted curve at half-maximal effect; nearly all actives have a fitted effect of over 60% in size
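First, TGR (20 nM dispensed) and NADPH were mixed with compound. Second, a 15 min room-temperature incubation followed. Third, further NADPH and then DTNB were added to start the reaction. Finally, TNB absorbance was monitored kinetically.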
Pf growth 48h: P. falciparum growth inhibition at 48 hours (one generation); AID 504832; P. falciparum luciferase growth in erythrocytes, 48 h; Potency, µM (titrated, usually from 28.7 µM), for the others: top-dose activity change, negative = inhibition, usual class: inhibitors; hit rate 5.9% among 310,000; also: potency is read from the fitted curve at half-maximal effect
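Parasite viability was followed by luminescence of a genomically integrated firefly luciferase. Cultures held 0.1% parasitemia at 2% hematocrit (final), incubated under 5% CO2 at 37 C.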
FBPA Giardia inh: blocks Giardia fructose-bisphosphate aldolase activity. purified Giardia FBPA. Potency, µM (titrated, usually from 59.6 µM), for the others: at the top dose activity, negative = inhibition, usual class: inhibitors. hit rate 0.71% among 290,000. AID 2451; also: potency is read from the fitted curve at half-maximal effect; nearly all actives have a fitted effect of over 55% in size
Target sequence (A8B2U2 whole entry, looked up): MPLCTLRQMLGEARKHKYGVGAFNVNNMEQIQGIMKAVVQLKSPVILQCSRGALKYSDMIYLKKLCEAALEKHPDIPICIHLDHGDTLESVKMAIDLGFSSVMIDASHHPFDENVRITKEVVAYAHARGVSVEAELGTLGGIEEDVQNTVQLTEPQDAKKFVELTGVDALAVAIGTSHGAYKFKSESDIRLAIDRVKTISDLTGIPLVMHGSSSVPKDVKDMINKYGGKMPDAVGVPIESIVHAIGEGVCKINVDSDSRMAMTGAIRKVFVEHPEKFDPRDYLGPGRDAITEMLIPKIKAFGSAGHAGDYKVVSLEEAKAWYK
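Giardia FBPA (40 nM reagent) was preincubated 10 min at RT with compound (up to 57.5 uM final), then substrate plus GAPDH/TPI/NAD/arsenate coupling system with diaphorase/resazurin was added; resorufin fluorescence (525/598 nm) was read after 20 min.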
Numbers without * were called inactive; i = inactive; ? = inconclusive; / = no result given; [ ] = remark or other dose. Hits are enriched below; roughly 14% of the tested compounds scored in any of these assays. Unless noted, calls follow the shape of the dose curve; as a rule, active = well fitted curve in the direction sought with a large enough effect; inconclusive = small, poorly fitted or top-dose-only effect, or another doubt; inactive = no such curve, though single readings can be large; an effect the other way counts as inactive or inconclusive. % is scaled to controls: 0 for no effect and ±100 for the full control effect.

SMILES	Pf growth 96h	HCMV inh	Sm TGR block	Pf growth 48h	FBPA Giardia inh
CN1CCN(C2=C(Cl)C(=O)N(c3ccc(Cl)cc3)C2=O)CC1	/	/	?	?	-3%
Cc1cccc(NC(=S)NC(=O)C2CC2)c1	?	/	35µM*	-13%	/
CN(C(=O)COC(=O)CNC(=O)c1ccc(C(C)(C)C)cc1)c1c(N)n(Cc2ccccc2)c(=O)[nH]c1=O	4%	-1	-23%	11%	/
COCCN(CC(=O)NC1CCCCC1)C(=O)CCCC(=O)Nc1ccccn1	?	-30	/	-1%	0%
COC(=O)c1[nH]c(C)c(/C(O)=C2\C(=O)C(=O)N(CCN(C)C)C2c2ccc(C)o2)c1C (centres undefined)	10%	30	32µM*	13%	-15%
CSc1ncccc1C(=O)N1CCCC(CCC(=O)NCc2ccc(F)c(F)c2)C1 (centres undefined)	?	-14	1%	?	1%
CON(C)S(=O)(=O)c1cccc(C(=O)NC2CCSc3ccccc32)c1 (centres undefined)	-28%	-74*	-3%	-27%	-8%
COc1ccc(C(=O)N/N=C/c2sc3ccccc3c2O)cc1	?	/	-23%	?	-15%
Cc1nc(-c2ccc(S(=O)(=O)Nc3ccc(Br)cc3F)cc2)co1	-2%	?	-6%	11%	7%
NC(=O)CSc1nnnn1-c1ccc(OC(F)(F)F)cc1	0.19µM*	6	9%	6%	0%
CCc1ccccc1-n1nnnc1SCC(=O)Nc1ccc(N2CCN(C)CC2)cc1	?	-22	-4%	15µM*	/
COc1ccc(C2(C)NC(=O)N(CC(=O)Nc3ccc(C)cc3Br)C2=O)cc1OC (centres undefined)	3.7µM*	-5	3%	?	11%
COc1cccc(NC(=O)Cn2c(=O)n(-c3cc(OC)c(OC)c(OC)c3)c(=O)c3ccccc32)c1	?	-39	9%	10µM*	3%
COc1ccc(CN(C(=O)/C=C/C(=O)c2ccc(OC)cc2O)C(C(=O)NC2CCCCC2)c2ccncc2)cc1 (centres undefined)	6%	-84*	-5%	12µM*	-18%
Cc1cccc(C)c1NC(=O)Cn1c(=O)n(Cc2ccc(C(=O)NCc3ccco3)cc2)c(=O)c2sccc21	/	-66*	-21%	/	/
CC12CCC(C(=O)Nc3cccc(Cl)c3Cl)([C@H](Br)C1=O)C2(C)C (some centres undefined)	-4%	13	-1%	-2%	5%
CC(C)(C)c1ccc(C(=O)Nc2sc3c(c2C(=O)O)CCC3)cc1	28%	-76*	-14%	-29%	?
CCOc1ccc2ncc3c(-c4cccc(OC)c4)nn(-c4ccccc4)c3c2c1	/	-29	-8%	/	/
C#CCOCCOCCOCCNc1nc(N2CCN(C(=O)CCCCCCCCCCNC(=O)Cn3cc(C[C@@H](C)O)nn3)CC2)nc(N2CCN(C(=O)CCCCCCCCCCNC(=O)Cn3cc(C[C@@H](C)O)nn3)CC2)n1	0.083µM*	?	-11%	0.13µM*	/
CC(C)CCN1CCN(CC(c2ccccc2)c2ccccc2)CC1CCO (centres undefined)	?	-26	-22%	3.7µM*	0%
COc1ccccc1CNc1cc(-c2ccccc2Cl)ncn1	/	/	/	/	-1%
COc1ccccc1C(=O)Nc1ccnn1C1CCN(C(=O)c2cnsn2)CC1	?	-103*	0%	1%	/
O=C(N/C(=C/c1ccc(Br)cc1)C(=O)N1CCOCC1)c1cccs1	-17%	-62*	20%	-3%	1%
CCc1ccc(S(=O)(=O)N(C(=O)c2ccncc2)c2ccc3oc(C)c(C(=O)OC)c3c2)cc1	/	-64*	1%	/	/
CN(C)CCCN1c2ccccc2C(C)(C)c2ccccc21	17µM*	/	/	?	/
SMILES	Pf growth 96h	HCMV inh	Sm TGR block	Pf growth 48h	FBPA Giardia inh
Fc1ccc(NC(=S)Nc2ccc(Cl)cc2)cc1	0%	-78*	?	-19%	-11%
COc1ccc([N+](=O)[O-])cc1NC(=O)/C=C/C(=O)O	?	-17	-13%	-1%	13%
Cn1nccc1C(=O)Nc1ccn(C23CC4CC(CC(C4)C2)C3)n1	63%	-81*	-9%	38%	6%
COc1ccc2oc(C(=O)NCCC(C)C)c(C)c2c1	178%	81	2%	i	1%
COc1ccc(C(=O)CCc2ccc(OC)c(OC)c2)cc1	/	-80*	/	/	/
COc1ccc(CNc2cc(C)ccc2C)c(OC)c1OC	/	-12	7%	?	6%
O=C(Nc1cccc(/C=C/c2nc3ccccc3c(=O)[nH]2)c1)c1ccccc1Cl	3%	40	1%	4%	2%
COc1ccc(Nc2nc3ccccc3c(=O)[nH]2)cc1	4.7µM*	26	-5%	2.1µM*	-12%
CCCCc1cc(=O)oc2cc(OC(C)C(=O)NCC3CCC(C(=O)O)CC3)c(Cl)cc12 (centres undefined)	-92%	-13	0%	?	-4%
CN1C(=O)/C(=C/c2ccccc2OCc2ccccc2)NC1=S	0%	?	2%	-8%	0%
CC1(Cn2ccnn2)[C@H](C(=O)O)N2C(=O)C[C@H]2S1(=O)=O (some centres undefined)	-15%	/	/	-1%	-7%
COc1cc(CN2CCc3ccccc3C2)ccc1O	7%	-100*	20µM*	3%	?
Cc1cnc(NC(=O)c2c(O)c3cccc4c3n(c2=O)CCC4)s1	22%	/	2%	31%	14%
Cc1ccc(C(=O)Nc2ccncc2)c(Cl)c1	?	-39	-9%	4%	1%
O=C(NCCO)c1ccc(Oc2ccc(C(F)(F)F)cc2[N+](=O)[O-])cc1	-28%	-20	2%	6%	1%
COc1ccc(C(=O)OCC(=O)NC2CCCC2)c(OC)c1	54%	-7	16%	42%	9%
CCCCC/C=C\C\C=C/C=C/C=C/[C@@H](SCC(N)C(=O)O)[C@@H](O)CCCC(=O)O (some centres undefined)	/	/	/	/	3%
CN(C)S(=O)(=O)c1cccc(NC(=O)CNc2cccc(S(=O)(=O)N3CCCCC3)c2)c1	/	-81*	/	/	/
COc1ccc(OC)c(CN2CCN(C(=O)c3cccc(S(=O)(=O)N(C)c4ccccc4)c3)CC2)c1	/	12	/	/	/
CCCCOc1ccc(C)cc1CN(CCO)CCO	3%	-12	2%	/	2%
COC(=O)CC/C(C)=N\Nc1ccc([N+](=O)[O-])cc1[N+](=O)[O-]	0%	-103*	41%	17%	1%
Cc1cnc(CNc2cc(-c3ccccc3C(F)(F)F)ncn2)cn1	/	/	/	/	-18%
O=C(COC(=O)c1ccccc1O)Nc1ccc(OC(F)F)cc1	9.3µM*	17	?	40%	2%
